ChEMBL document CHEMBL3988442, “University of Dundee, Small-Polar-MMV Screening Library” (2021)

Each compound was assayed against AMP-activated protein kinase, AMPK (Homo sapiens) (UniProt P54646+O43741+P54619+Q9UGJ0+Q9Y478+Q13131+Q9UGI9) (assay: AMP-dependent Kinase enzyme assay. An in vitro enzyme assay that detects ADP turnover that is directly proportional to AMPK activity. This uses naive AMPK that is activated during the assay with MK-8722). Conditions: 30 µM.
Assay type: functional
Set-up: scale not given: direction of the effect not stated beside the values
`CNS(=O)(=O)CC(=O)NCc1cc2c(s1)CCCCC2` gave a Percent Effect of -1.26%.
For `CNC(=O)c1cn2cc(-c3cccc(Cl)c3)n(CC=C(C)C)c(=O)c2n1`, the Percent Effect was 2.79%.
`O=C(CNc1ccc(OC2CCOC2)cc1)NCc1ccc(F)cc1` (stereo not given) showed a Percent Effect of 18.1%.
With `COCc1cc(N(C)Cc2cc(C(C)(C)C)n[nH]2)ncn1` the Percent Effect was -7.3%.
`CCOC(=O)c1n[nH]cc1CN1CCCC(N(C)Cc2ccccc2)C1` (stereo not given) showed a Percent Effect of -0.954%.
`Cc1cc(N2Cc3cnn(CCO)c3C2)nc(-c2ccccc2)n1` was tested, and the Percent Effect was 4.37%.
`CCc1nc2n(n1)CC(NCC1=Cc3ccc(OC)cc3OC1)CC2` (stereo not given) showed a Percent Effect of 8.35%.
`CC1(C)OC(=O)N(CC(=O)N2CCC(c3ccccc3F)C2)C1=O` (stereo not given) gave a Percent Effect of 12.7%.
In the case of `O=C1CCC2(CCNCC2)CN1Cc1nncn1CCc1ccccc1`, the Percent Effect is reported as 14.9%.
For `CC(O)C1CCN(C(=O)CCOc2ccccc2F)CC1` (stereo not given), the Percent Effect was 4.43%.
With `CCCS(=O)(=O)NCc1nc(C)cc(N2CCCC2)n1` the Percent Effect was 4.77%.
For `c1csc(N2CCCN(c3ncnc4sccc34)CC2)n1`, the Percent Effect was 21.9%.
With `CCc1nnc(NC(=O)NCCN(C)C(=O)OC(C)(C)C)s1` the Percent Effect was -3.38%.
With `CCOc1ccc(Cl)cc1CCNC(=O)Cn1nc(C)ccc1=O` the Percent Effect was 5.21%.
For `CC(=O)NCCc1cc2nc(-c3ccncc3)ccn2n1`, the Percent Effect was 17.4%.
In the case of `CC(=O)N[C@H]1CCO[C@@H](c2cccc(NC(=O)Cc3ccccc3)c2)C1`, the Percent Effect is reported as 7.18%.
With `COC(=O)C1(NCC(=O)Nc2cc(C)ccc2OC)CCCCC1` the Percent Effect was -3.05%.
`CC(C)C(C(=O)N(C)C)c1cccc(Cl)c1` (stereo not given) gave a Percent Effect of 6.38%.
With `Cc1cc(Oc2ccc(NC(=O)C3CC3)cc2)cc(C2CCNCC2)n1` the Percent Effect was -9.8%.
Compound `O=C(CC1CCCC1)NCCS(=O)(=O)N1CCN(c2ccccn2)CC1` has a Percent Effect of -2.11%.
